# From PubChem BioAssay (Tox21)
# Values joined by “and” are separate entries in the source; they are usually repeats but may differ in a detail not shown here. Equal values may be shown once. Records with an inconclusive call do not appear. A call without a number means that no potency is given here. Active and inactive are the calls of the source. Unless noted, the call rests on the fitted dose curve; in most records, active means well fitted curve in the direction sought with a large enough effect in the repeat runs; inconclusive means weak or mixed curves; inactive means no such curve, though single readings can be large; an effect the other way counts as inactive or inconclusive.
# Experiments:
# [1] = qHTS assay for small molecules that induce genotoxicity in human embryonic kidney cells expressing luciferase-tagged ATAD5 (AID 651632); further: nearly all actives have a fitted effect of over 15% in size; further: potency means the concentration at half of the fitted maximal effect
# How it was run: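 Genotoxicity read-out via ATAD5-luciferase: HEK293T cells, 16 hr compound incubation at 37C, Amplite detection.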
# [2] = qHTS assay for small molecule agonists of the p53 signaling pathway - cell viability (AID 651633; calls by dose curve; further: nearly all actives have a fitted effect of over 30% in size; further: potency means the concentration at half of the fitted maximal effect)
# How it was run: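 p53RE-bla cells, seeded at 4,000 per well and rested 5 h at 37 C/5% CO2, received compounds in DMSO for 16 h at 37 C. CellTiter-Glo was then added, and luminescence was read after 30 min at room temperature to gauge cytotoxicity.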
# [3] = qHTS assay for small molecules that induce genotoxicity in human embryonic kidney cells expressing luciferase-tagged ATAD5 - cell viability (AID 651634; calls by dose curve; further: nearly all actives have a fitted effect of over 25% in size; further: potency means the concentration at half of the fitted maximal effect)
# How it was run: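 Live-cell protease activity (CellTiter-Fluor, fluorescence) indicates viability. HEK293T cells with luciferase-tagged ATAD5; 15.5 hr compound treatment at 37C.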
# [4] = qHTS assay for small molecule disruptors of the mitochondrial membrane potential - cell viability (AID 720634; calls by dose curve; further: nearly all actives have a fitted effect of over 20% in size; further: potency means the concentration at half of the fitted maximal effect)
# How it was run: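 Human hepatoma HepG2 cells were treated for 1 hr with test chemicals, then given m-MPI dye and CellTiter-Glo. Cell viability reflects luminescence proportional to cellular ATP.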
# [5] = qHTS assay for small molecule disruptors of the mitochondrial membrane potential (AID 720635); further: potency means the concentration at half of the fitted maximal effect
# How it was run: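 HepG2 cells (2,000/well) attached overnight at 37C, then took compound for 1 hr at 37C, 5% CO2. Mito-MPS dye was added for 30 min; fluorescence was read at 490/535 nm (monomers) and 540/590 nm (aggregates).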
# [6] = qHTS assay to test for compound auto fluorescence at 590 nm (red) in HepG2 cells (AID 720674)
# How it was run: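 Intrinsic compound fluorescence in the red window (Ex/Em 540/590 nm) is measured in attached HepG2 cells exposed for 1 hr, DMSO vehicle as baseline, benchmarked to Rose Bengal sodium.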
# [7] = qHTS assay to test for compound auto fluorescence at 535 nm (green) in HepG2 cells (AID 720675)
# [8] = qHTS assay to test for compound auto fluorescence at 460 nm (blue) in HEK293 cells (AID 720678)
# How it was run: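 Intrinsic compound fluorescence is recorded in live HEK293 cultures after overnight incubation at 37C, 5% CO2, using excitation 405 nm and emission 460 nm. Values are referenced to triamterene.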
# [9] = qHTS assay to test for compound auto fluorescence at 590 nm (red) in HEK293 cells (AID 720679)
# How it was run: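 Red autofluorescence, HEK293 cells: 2,000 cells/well; attach 4-5 hr 37C; add 23 nL cpd or DMSO; incubate o/n 37C 5% CO2; read Ex540/Em590; Rose Bengal sodium reference.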
# [10] = qHTS assay for small molecule agonists of the p53 signaling pathway (AID 651631; calls by dose curve; further: nearly all actives have a fitted effect of over 15% in size; further: potency means the concentration at half of the fitted maximal effect)
# How it was run: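 Readout was fluorescence from the LiveBLAzer FRET substrate, applied for 2 h at room temperature after 16 h compound exposure at 37 °C. Cells were the p53RE-bla HCT-116 line, with beta-lactamase driven by p53 response elements.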
SMILES,Potency [1],Potency [2],Potency [3],Potency [4],Potency [5],outcome [6],outcome [7],Potency [8],outcome [9],Potency [10],"fluorescence, relative to Rose Bengal [6]","fluorescence, % of fluorescein control [7]","fluorescence, % of triamterene [8]","fluorescence, % of fluorescent control [9]"
CCCOCC(=Nc1ccc(Cl)cc1C(F)(F)F)n1ccnc1,inactive,24.3 µM (active),61.1 µM (active),30.6 µM (active),6.11 µM (active),inactive,inactive,inactive,inactive,,,,,
Clc1ccc(COC(Cn2ccnc2)c2ccc(Cl)cc2Cl)cc1 (configuration not stated),inactive,29.8 µM (active) and 27.2 µM (active),26.6 µM (active),26.6 µM (active),18.8 µM (active) and 45.3 µM (active) and 54.3 µM (active),inactive,inactive,inactive,inactive,,,,,
Oc1ccc(C2(c3ccc(O)cc3)c3ccccc3-c3ccccc32)cc1,inactive,0.172 µM (active),,,61.1 µM (active),inactive,inactive,inactive,inactive,61.1 µM (active),,,,
S=C=Nc1cccc2ccccc12,inactive,48.1 µM (active),inactive,48.1 µM (active),17.1 µM (active),inactive,inactive,inactive,inactive,,,,,
BrCBr,,inactive,,inactive,inactive,inactive,inactive,inactive,inactive,inactive,,,,
CSCCCN=C=S,,,54.5 µM (active),inactive,,inactive,inactive,,inactive,54.5 µM (active),,,,
Clc1ccc(C(c2ccccc2Cl)C(Cl)(Cl)Cl)cc1 (configuration not stated),inactive,54.8 µM (active) and 40.2 µM (active),inactive,,,inactive,inactive,inactive,inactive,69 µM (active),,,,
CCN(CC)c1c([N+](=O)[O-])cc(C(F)(F)F)c(N)c1[N+](=O)[O-],inactive,inactive,inactive,,24.3 µM (active),inactive,inactive,,inactive,inactive,,,,
CC(C)[C@H](C(=O)O[C@H](C#N)c1cccc(Oc2ccccc2)c1)c1ccc(Cl)cc1,inactive,inactive,inactive,,30.6 µM (active),inactive,inactive,inactive,inactive,inactive,,,,
c1ccc(OCC2CO2)cc1 (configuration not stated),,inactive,,inactive,,inactive,inactive,,inactive,inactive,,,,
CCC(C)(C)C(=O)OC1=C(c2ccc(Cl)cc2Cl)C(=O)OC12CCCCC2,,61.1 µM (active),inactive,,9.69 µM (active),inactive,inactive,inactive,inactive,7.7 µM (active),,,,
CCC(C)c1cc([N+](=O)[O-])cc([N+](=O)[O-])c1OC(=O)C=C(C)C (configuration not stated),inactive,,30.6 µM (active),,,inactive,inactive,inactive,inactive,12.2 µM (active),,,,
[Cl][Sb]([Cl])[Cl],,inactive,,inactive,,inactive,inactive,inactive,inactive,34.4 µM (active),,,,
CCOC(=O)CC(=O)CCl,,,,inactive,,inactive,inactive,inactive,inactive,68.6 µM (active),,,,
CC(Cc1ccc(C(C)(C)C)cc1)CN1C[C@@H](C)O[C@@H](C)C1 (some centres not stated),inactive,inactive,inactive,inactive,61.1 µM (active),inactive,inactive,inactive,inactive,,,,,
BrC(Br)Br,,inactive,inactive,inactive,,inactive,inactive,inactive,inactive,inactive,,,,
Clc1ccc(C(Cl)(Cl)Cl)c(Cl)c1,inactive,inactive,inactive,inactive,61.6 µM (active),inactive,inactive,inactive,inactive,,,,,
Nc1ccccc1C(=O)Oc1ccc2ccccc2c1,5.45 µM (active),inactive,inactive,,61.1 µM (active),inactive,inactive,inactive,inactive,inactive,,,,
ClC1=C(Cl)C2(Cl)C3C(Cl)C=CC3C1(Cl)C2(Cl)Cl (configuration not stated),inactive,68.9 µM (active) and 54.5 µM (active),inactive,inactive,27.4 µM (active) and 54.5 µM (active),inactive,inactive,inactive,inactive,,,,,
c1ccc2c(c1)OCC(C1=NCCN1)O2 (configuration not stated),inactive,inactive,inactive,inactive,27.8 µM (active),inactive,inactive,inactive,inactive,,,,,
COP(=S)(OC)Oc1cc(Cl)c(Br)cc1Cl,inactive,inactive,inactive,54.5 µM (active),6.86 µM (active),inactive,inactive,inactive,inactive,,,,,
COc1cc(C=O)cc2c1[C@H](COC(N)=O)[C@]1(OC(C)=O)ON2C[C@H]2[C@@H]1N2C(C)=O,inactive,,,inactive,inactive,inactive,inactive,inactive,inactive,1.54 µM (active),,,,
O=c1oc2ccccc2c(O)c1Cc1c(O)c2ccccc2oc1=O,inactive,0.507 µM (active),inactive,,,,,,,0.639 µM (active),-0.349% [at 18.6 µM] (inactive),0.0236% [at 18.6 µM] (inactive),0.108% [at 18.6 µM] (inactive),-0.0848% [at 18.6 µM] (inactive)

SMILES,Potency [1],Potency [2],Potency [3],Potency [4],Potency [5],outcome [6],outcome [7],Potency [8],outcome [9],Potency [10],"fluorescence, relative to Rose Bengal [6]","fluorescence, % of fluorescein control [7]","fluorescence, % of triamterene [8]","fluorescence, % of fluorescent control [9]"
CC(C)Oc1cccc(NC(=O)c2ccccc2C(F)(F)F)c1,inactive,inactive,inactive,30.6 µM (active),17.2 µM (active),inactive,inactive,inactive,inactive,,,,,
CC(C)CCCCCCCOP(=O)(Oc1ccccc1)Oc1ccccc1,,inactive,,,,inactive,inactive,,inactive,inactive,,,,
Cc1cc(C)cc(OP(=O)(Oc2cc(C)cc(C)c2)Oc2cc(C)cc(C)c2)c1,inactive,inactive,inactive,,49.3 µM (active),inactive,inactive,inactive,inactive,inactive,,,,
O=C(O)COc1nc(Cl)c(Cl)cc1Cl,inactive,inactive,inactive,inactive,19.8 µM (active),inactive,inactive,inactive,inactive,,,,,
N#CNC#N,,inactive,inactive,inactive,,inactive,inactive,inactive,inactive,inactive,,,,
O=C(CCCN1CCC2(CC1)C(=O)NCN2c1ccccc1)c1ccc(F)cc1,inactive,inactive,inactive,inactive,3.35 µM (active),inactive,inactive,inactive,inactive,,,,,
O=c1ssc(Cl)c1Cl,inactive,54.5 µM (active),61.1 µM (active),61.1 µM (active),30.6 µM (active),inactive,inactive,inactive,inactive,,,,,
C=CCC1=C(C)C(OC(=O)C2C(C=C(C)C)C2(C)C)CC1=O (configuration not stated),inactive,64.8 µM (active),inactive,11.5 µM (active),5.78 µM (active),inactive,inactive,inactive,inactive,,,,,
Cc1cc(C(F)(C(F)(F)F)C(F)(F)F)ccc1NC(=O)c1cccc(I)c1C(=O)NC(C)(C)CS(C)(=O)=O,inactive,inactive,inactive,inactive,17.3 µM (active),inactive,inactive,inactive,inactive,,,,,
Cc1ccc(OP(=O)(Oc2ccccc2)Oc2ccccc2)cc1,inactive,inactive,inactive,,0.983 µM (active),inactive,inactive,inactive,inactive,inactive,,,,
Clc1ccc(-c2ccc(Cl)c(Cl)c2Cl)c(Cl)c1Cl,inactive,65.3 µM (active),inactive,,,inactive,inactive,,inactive,58.2 µM (active),,,,
CC1(C)[C@H](C(=O)O[C@H](C#N)c2cccc(Oc3ccccc3)c2)[C@@H]1/C=C(\Cl)C(F)(F)F,inactive,inactive,inactive,,25.3 µM (active),inactive,inactive,inactive,inactive,,,,,
CCN(CC)C(=S)[S-].CCN(CC)C(=S)[S-].[Zn+2],5.4 µM (active),4.29 µM (active),15.2 µM (active),inactive,3.41 µM (active),inactive,inactive,,inactive,,,,,
COc1cccc(C(=O)CCN[C@@H](C)[C@H](O)c2ccccc2)c1,inactive,inactive,inactive,inactive,,inactive,inactive,inactive,inactive,,,,,
CC[C@H]1C[C@@H]2C[C@H]3c4[nH]c5ccc(OC)cc5c4CCN(C2)[C@@H]13,inactive,inactive,inactive,inactive,,inactive,inactive,inactive,inactive,,,,,
c1ccc(Nc2ccc3ccccc3c2)cc1,inactive,inactive,inactive,17.1 µM (active),8.58 µM (active) and 13.7 µM (active),inactive,inactive,,inactive,,,,,
O=[N+]([O-])c1ccc(Oc2ccc(C(F)(F)F)cc2[N+](=O)[O-])cc1,inactive,inactive,inactive,19.3 µM (active),12.2 µM (active),inactive,inactive,,inactive,,,,,
COP(=O)(OC)SCn1c(=O)oc2cc(Cl)cnc21,inactive,inactive,inactive,inactive,,inactive,inactive,inactive,inactive,,,,,
CC(=O)c1cc(C(C)(C)C)cc2c1CCC2(C)C,inactive,54.5 µM (active),inactive,,30.6 µM (active),inactive,inactive,inactive,inactive,,,,,
Clc1ccc(C(c2ccc(Cl)cc2)C(Cl)(Cl)Cl)cc1,inactive,26.6 µM (active) and 48.9 µM (active) and 27.3 µM (active),inactive,inactive,21.1 µM (active) and 19.5 µM (active) and 15.4 µM (active),inactive,inactive,inactive,inactive,,,,,
BrC(Br)C(Br)(Br)Br,inactive,inactive,inactive,inactive,,inactive,inactive,inactive,inactive,,,,,
C[C@H]1O[C@@H](O[C@H]2[C@@H](O)C[C@H](O[C@H]3[C@@H](O)C[C@H](O[C@H]4CC[C@@]5(C)[C@H](CC[C@@H]6[C@@H]5CC[C@]5(C)[C@@H](C7=CC(=O)OC7)CC[C@]65O)C4)O[C@@H]3C)O[C@@H]2C)C[C@H](O)[C@@H]1O,inactive,47.3 nM (active) and 12.3 nM (active),53.1 nM (active) and 30.8 nM (active),inactive,119 nM (active) and 97.5 nM (active),inactive,inactive,inactive,inactive,,,,,
ClC(Cl)=C(c1ccc(Cl)cc1)c1ccc(Cl)cc1,inactive,70.3 µM (active) and 48.6 µM (active),inactive,inactive,22.2 µM (active) and 24.3 µM (active),inactive,inactive,inactive,inactive,,,,,
